According to PubChem BioAssay (NCATS):
Inconclusive results are not listed. The source made the active and inactive calls. Unless noted, calls come from the whole dose curve; as a rule, active = well fitted curve in either direction with a large enough effect (not every such curve was filed as active); inconclusive = small, poorly fitted or top-dose-only effect, or another doubt; inactive = flat fitted curve, though single readings scatter.

Assays:
[1] = target: Lysosomal acid glucosylceramidase (Homo sapiens) (UniProt P04062); assay: Glucocerebrosidase-p2 (AID 348; in the data active = potency below about 10 µM; note: potency is the fitted concentration of half-maximal effect); settings: purified GBA, blue fluorogenic substrate, 40 min
Method in brief: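 Compounds titrated from 0.6 nM upwards against 0.2 nM enzyme in pH 5.9 citric acid/KH2PO4, taurocholate, tween-20; blue fluorogenic substrate 80 uM, 40 min room temperature, stopped and read Ex 365/Em 440 for AC50.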

[2] = AP1 Signaling Pathway (AID 357); settings: ME-180 AP-1-bla reporter, EGF-induced, beta-lactamase ratio, 5 h; at 7.69 µM (top of the series) unless noted; note: % is set by controls: 0 for no effect and ±100 for the full control effect
Method in brief: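 AP-1-bla ME-180 cells with beta-lactamase reporter under AP-1 response element, stimulated with EC50 EGF; compounds titrated, 5 hours at 37 degrees Celsius. CCF4 read at 460/530 nm ratio; positive and negative modulators judged by AC50.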

[3] = target: Cytochrome P450 1A2 (Homo sapiens) (UniProt P05177); assay: p450-cyp1a2 (AID 410; calls by dose curve; note: potency is the fitted concentration of half-maximal effect;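 for activity change, negative = inhibition: -100% = full effect of reference inhibitor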); settings: recombinant CYP1A2, luciferin-ME demethylation, luminescence; series mostly up to 57 µM
Method in brief: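 Human CYP1A2 (20nM) demethylated Luciferin-ME at its Km (100uM) in 100mM KPO4. After 10 min compound preincubation, NADPH regeneration ran the reaction 60 min at room temperature. Luciferin was read by luminescence, normalized to 57 uM furafylline.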

[4] = NFAT Signaling Pathway (AID 444); settings: Jurkat NFAT-bla M1, carbachol, beta-lactamase ratio, 5 h; at 7.69 µM (top of the series) unless noted;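 note: carbachol stimulus at about its EC50 of 1 µM final; % is set by controls: 0 for no effect and ±100 for the full control effect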
Method in brief: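 Jurkat cells carrying an NFAT-driven β-lactamase reporter and co-transfected muscarinic M1 receptor were treated with compound plus carbachol (1 uM final, an EC50 level) for 5 h at 37 °C. CCF4 loading followed for 1 h at RT; 460/530 nm ratio gave %activity.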

[5] = Stat Signaling Pathway (AID 446); settings: ME-180 SIE beta-lactamase reporter, IL-6 stimulated, 5 h; at 7.69 µM (top of the series) unless noted;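 note: ME-180 cervical cancer cells given 40 pM IL-6 alongside compound; SIE-controlled beta-lactamase reporter measured as 460/530 nm FRET emission ratio; % is set by controls: 0 for no effect and ±100 for the full control effect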
Method in brief: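 Reporter line: ME-180 cervical carcinoma, SIE-beta-lactamase. Treatment: compound with 40 pM IL-6, 5 hrs, 37 C, in low-serum OPTI-MEM with 10 mM HEPES pH 7.3. Detection: 460/530 nm fluorescence.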

[6] = target: Glucocorticoid receptor (Homo sapiens) (UniProt P04150); assay: GR-GFP Redistribution (AID 450;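 active = compounds whose dose series gives a full or clear partial fitted curve of increased nuclear translocation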; note: potency is the fitted concentration of half-maximal effect); settings: U2OS GR-GFP nuclear translocation, laser cytometry, 2 h
[7] = target: Glucocorticoid receptor (Homo sapiens) (UniProt P04150); assay: GR-EFC Redistribution (AID 451; calls by dose curve; note: potency is the fitted concentration of half-maximal effect); settings: CHO-K1 GR-EFC translocation, beta-gal luminescence, 2 h
Method in brief: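 CHO-K1 cells stably expressing nuclear-localized β-gal enzyme acceptor and GR fused C-terminally to the enzyme donor fragment; ligand-driven nuclear translocation restores β-gal by complementation. Compounds titrated up to 46 uM final, 2 h at 37 °C; luminescence read.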

[8] = target: Mitogen-activated protein kinase 10 (Mus musculus) (UniProt Q61831); assay: JNK3 AlphaScreen Assay (AID 530); settings: JNK3 lysate, c-Jun phosphorylation; series mostly up to 57.1 µM;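 note: kinase came from lysate of stimulated human HepG2 cells; signal reports phosphorylation of biotinylated GST-cJun 1-79 at Ser73 with 10 µM ATP; % is set by controls: 0 for no effect and ±100 for the full control effect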
Method in brief: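 JNK3 came from HepG2 lysates pre-activated with IL-1beta and TNF-alpha and phosphorylated biotinylated GST-cJun (1-79) at 10 uM ATP, pH 7.6, room temperature. Compounds were titrated. AlphaScreen signal used anti-phospho-cJun (Ser73) antibody.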

[9] = target: Cytochrome P450 3A4 (Homo sapiens) (UniProt P08684); assay: qHTS Assay for Activators of Cytochrome P450 3A4 (AID 885; active = well fitted curve in the direction sought with a large enough effect; an effect the other way counts as inactive or inconclusive; note: nearly all actives have a fitted effect of over 65% in size); settings: recombinant CYP3A4, Luciferin-PPXE luminescence, 60 min; series mostly up to 57.1 µM
Method in brief: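 Signal was normalized against complete inhibition by 57 uM ketoconazole. The reaction used 20nM CYP3A4 with 25uM Luciferin-PPXE, 10-min compound preincubation and a 60-min NADPH-supported step at RT.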

[10] = Confirmation and Secondary Assay for Modulators of Hemoglobin Beta Chain Splicing at IVS2 654 locus (AID 910; active = well fitted curve in the direction sought with a large enough effect; an effect the other way counts as inactive or inconclusive;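 note: per-well total GFP intensity by laser scanning cytometry after 2-day treatment; % of control where 0% means no effect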); settings: HeLa EGFP-654 splicing reporter, GFP fluorescence, 48 h; series mostly up to 38.3 µM
Method in brief: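 HeLa cells stably carrying EGFP interrupted by mutant beta-globin IVS2-654 intron (CMV-driven) were treated with compound for 2 days at 37C; corrected splicing was scored as total peak GFP intensity per well (488 nm excitation, 500-520 nm emission).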

[11] = Confirmation and Secondary Assay for Modulators of Hemoglobin Beta Chain Splicing at IVS2 705 locus (AID 930; active = well fitted curve in the direction sought with a large enough effect; an effect the other way counts as inactive or inconclusive;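 note: HeLa cells stably expressing the EGFP-705 splicing reporter; GFP fluorescence per well restored by corrected splicing of the IVS2-705 intron in EGFP; % of control where 0% means no effect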); settings: HeLa EGFP-705 splicing reporter, GFP fluorescence, 48 h; series mostly up to 38.3 µM
Method in brief: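 HeLa EGFP-705 reporter; 500 cells/well, o/n 37C 5% CO2; cpd 2 d; 488 ex/500-520 em laser scan; total peak GFP intensity/well. Ref: 500 nM […] antisense PNA.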

[12] = qHTS Assay for Lipid Storage Modulators (AID 1519; calls by dose curve); settings: Drosophila S3 cells, BODIPY lipid droplet/cell ratio, laser cytometry, cells loaded with oleic acid; for activity change, negative = inhibition: at 57.5 µM (top of the series)
Method in brief: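 Cells seeded at 5,000 per well were treated with compounds over a concentration series and loaded with oleic acid (400 uM, as added). Lipid droplet fluorescence (488 nm excitation, 500-530 nm channel) was read by laser-scanning cytometry and normalized to 20 uM Triacsin C.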

[13] = Primary qHTS for small molecule stabilizers of the endoplasmic reticulum resident proteome: Secreted ER Calcium Modulated Protein (SERCaMP) assay (AID 1508630; active = well fitted curve in the direction sought with a large enough effect; an effect the other way counts as inactive or inconclusive; note: % is set by controls: 0 for no effect and ±100 for the full control effect); settings: SH-SY5Y GLuc-SERCaMP (Gaussia luciferase released on ER calcium loss) secretion, thapsigargin, luminescence; series mostly up to 38.4 µM
Method in brief: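 GLuc-SERCaMP-expressing SH-SY5Y cells, pretreated 16 h with compound, are challenged with thapsigargin to empty ER calcium stores; after 4 h, coelenterazine is added directly to the medium and luminescence is imaged.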

[14] = target: 3',5'-cyclic-AMP phosphodiesterase 4B (Homo sapiens) (UniProt Q07343); assay: qHTS Assay for Inhibitors of PDE-IV (AID 607; active = well fitted activation curve with a large enough effect in the main read-out, with a control signal flat, not every such curve was filed as active; note: % of control where 0% means no effect); settings: HEK293 ACTOne CNG channel cells, membrane potential fluorescence; series mostly up to 22.9 µM
Method in brief: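 Cell-based read-out of cAMP via a modified cyclic nucleotide-gated channel and membrane potential dye (535/590 nm) in HEK293 cells expressing PDE4 endogenously. Compounds tested up to 22.9 uM final; 100 uM RO 20-1724 reference.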

[15] = target: Cytochrome P450 2C19 (Homo sapiens) (UniProt P33261); assay: qHTS Assay for Inhibitors and Substrates of Cytochrome P450 2C19 (AID 899; active = well fitted curve in the direction sought with a large enough effect; an effect the other way counts as inactive or inconclusive; note: potency is the fitted concentration of half-maximal effect; nearly all actives have a fitted effect of over 60% in size); settings: recombinant CYP2C19, luciferin-H EGE luminescence; series mostly up to 57.1 µM
Method in brief: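 NADPH-dependent conversion of Luciferin-H EGE (10uM, at KM) by 5nM enzyme in 50mM KPO4, 60 min at 37C following 10 min compound preincubation. Stopped with luciferin detection buffer; luminescence read after 20 min.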

[16] = measured here: cell count channel max response
[17] = measured here: lipid channel max response

Sequence of Glucocorticoid receptor (Homo sapiens) (P04150 whole entry, looked up, the tested form may be a part): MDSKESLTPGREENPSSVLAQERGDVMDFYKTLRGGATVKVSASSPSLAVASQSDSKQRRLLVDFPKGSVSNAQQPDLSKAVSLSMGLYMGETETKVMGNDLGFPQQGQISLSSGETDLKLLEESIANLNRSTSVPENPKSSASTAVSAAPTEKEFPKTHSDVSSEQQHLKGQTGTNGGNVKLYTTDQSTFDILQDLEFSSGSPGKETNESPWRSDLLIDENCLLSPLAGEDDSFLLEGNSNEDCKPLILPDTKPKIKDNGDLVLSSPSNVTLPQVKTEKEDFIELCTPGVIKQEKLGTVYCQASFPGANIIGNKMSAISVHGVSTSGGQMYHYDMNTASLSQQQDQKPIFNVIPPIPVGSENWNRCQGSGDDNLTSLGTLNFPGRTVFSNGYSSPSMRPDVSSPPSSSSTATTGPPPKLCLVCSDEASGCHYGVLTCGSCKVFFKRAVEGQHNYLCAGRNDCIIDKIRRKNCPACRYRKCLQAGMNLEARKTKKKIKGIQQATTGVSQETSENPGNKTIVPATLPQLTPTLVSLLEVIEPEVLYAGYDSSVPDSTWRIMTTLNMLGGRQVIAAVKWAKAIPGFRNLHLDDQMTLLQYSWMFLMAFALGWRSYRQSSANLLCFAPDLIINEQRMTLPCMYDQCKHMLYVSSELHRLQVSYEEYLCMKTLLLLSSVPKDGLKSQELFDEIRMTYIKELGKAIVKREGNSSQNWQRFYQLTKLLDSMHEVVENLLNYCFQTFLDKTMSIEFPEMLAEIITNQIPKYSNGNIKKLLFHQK
Sequence of Cytochrome P450 1A2 (Homo sapiens) (P05177 whole entry, looked up): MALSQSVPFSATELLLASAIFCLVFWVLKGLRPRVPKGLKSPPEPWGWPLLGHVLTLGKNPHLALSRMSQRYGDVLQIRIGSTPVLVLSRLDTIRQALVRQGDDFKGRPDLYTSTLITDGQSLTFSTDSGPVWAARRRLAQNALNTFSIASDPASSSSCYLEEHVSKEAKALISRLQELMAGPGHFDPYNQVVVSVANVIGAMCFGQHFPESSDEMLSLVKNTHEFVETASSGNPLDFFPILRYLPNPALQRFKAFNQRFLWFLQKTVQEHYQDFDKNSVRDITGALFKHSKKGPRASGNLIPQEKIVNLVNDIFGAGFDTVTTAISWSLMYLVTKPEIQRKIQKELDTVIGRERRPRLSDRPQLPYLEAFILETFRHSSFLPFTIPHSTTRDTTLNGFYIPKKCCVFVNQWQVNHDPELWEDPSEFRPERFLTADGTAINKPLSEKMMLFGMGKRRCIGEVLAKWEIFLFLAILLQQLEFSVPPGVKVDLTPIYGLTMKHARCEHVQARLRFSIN
Sequence of Lysosomal acid glucosylceramidase (Homo sapiens) (P04062 whole entry, looked up): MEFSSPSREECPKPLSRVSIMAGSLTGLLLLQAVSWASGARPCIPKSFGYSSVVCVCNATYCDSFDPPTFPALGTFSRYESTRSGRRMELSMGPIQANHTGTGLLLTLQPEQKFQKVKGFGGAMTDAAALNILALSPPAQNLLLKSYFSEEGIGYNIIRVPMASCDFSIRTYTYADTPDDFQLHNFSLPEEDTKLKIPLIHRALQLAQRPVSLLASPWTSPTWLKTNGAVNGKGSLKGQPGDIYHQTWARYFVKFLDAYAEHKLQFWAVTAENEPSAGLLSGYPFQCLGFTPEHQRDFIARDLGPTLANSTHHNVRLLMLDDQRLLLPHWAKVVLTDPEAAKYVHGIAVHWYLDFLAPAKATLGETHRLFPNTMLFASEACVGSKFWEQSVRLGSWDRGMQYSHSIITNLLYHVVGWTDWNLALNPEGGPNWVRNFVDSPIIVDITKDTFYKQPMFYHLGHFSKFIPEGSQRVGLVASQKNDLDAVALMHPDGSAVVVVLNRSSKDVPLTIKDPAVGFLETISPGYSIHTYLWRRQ
Sequence of 3',5'-cyclic-AMP phosphodiesterase 4B (Homo sapiens) (Q07343 whole entry, looked up): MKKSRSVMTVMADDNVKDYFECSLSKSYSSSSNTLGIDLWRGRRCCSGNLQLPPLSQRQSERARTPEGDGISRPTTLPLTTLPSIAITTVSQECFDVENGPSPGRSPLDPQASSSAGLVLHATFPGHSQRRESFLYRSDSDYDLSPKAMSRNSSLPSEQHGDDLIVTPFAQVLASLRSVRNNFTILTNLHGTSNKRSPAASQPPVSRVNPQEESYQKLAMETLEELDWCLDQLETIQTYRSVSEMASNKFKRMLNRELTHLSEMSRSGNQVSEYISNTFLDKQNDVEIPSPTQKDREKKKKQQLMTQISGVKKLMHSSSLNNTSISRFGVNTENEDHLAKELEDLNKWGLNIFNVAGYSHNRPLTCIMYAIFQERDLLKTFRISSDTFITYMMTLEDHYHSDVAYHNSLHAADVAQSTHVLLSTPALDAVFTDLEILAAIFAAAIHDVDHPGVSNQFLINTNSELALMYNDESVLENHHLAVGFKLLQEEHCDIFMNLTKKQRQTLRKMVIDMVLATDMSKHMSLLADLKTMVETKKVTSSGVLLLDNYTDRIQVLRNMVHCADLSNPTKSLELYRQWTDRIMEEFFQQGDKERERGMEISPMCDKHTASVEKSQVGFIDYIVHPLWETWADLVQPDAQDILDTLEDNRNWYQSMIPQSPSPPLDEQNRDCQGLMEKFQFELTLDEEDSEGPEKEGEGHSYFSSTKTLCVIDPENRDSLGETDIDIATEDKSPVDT
Sequence of Cytochrome P450 3A4 (Homo sapiens) (P08684 whole entry, looked up): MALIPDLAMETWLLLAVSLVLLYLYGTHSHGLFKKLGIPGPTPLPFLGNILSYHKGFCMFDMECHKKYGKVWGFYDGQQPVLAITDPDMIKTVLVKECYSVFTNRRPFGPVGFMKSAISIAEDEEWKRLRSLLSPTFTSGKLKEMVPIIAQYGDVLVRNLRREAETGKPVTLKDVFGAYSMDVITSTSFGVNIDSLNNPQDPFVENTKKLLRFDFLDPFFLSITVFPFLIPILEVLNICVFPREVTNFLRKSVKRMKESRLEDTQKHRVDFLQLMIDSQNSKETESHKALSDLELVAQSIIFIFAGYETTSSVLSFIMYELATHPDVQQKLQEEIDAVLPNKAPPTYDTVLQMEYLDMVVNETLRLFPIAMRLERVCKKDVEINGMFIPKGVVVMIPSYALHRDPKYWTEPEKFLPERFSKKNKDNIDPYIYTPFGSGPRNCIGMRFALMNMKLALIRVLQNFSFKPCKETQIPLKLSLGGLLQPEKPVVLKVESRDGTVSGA
Sequence of Cytochrome P450 2C19 (Homo sapiens) (P33261 whole entry, looked up): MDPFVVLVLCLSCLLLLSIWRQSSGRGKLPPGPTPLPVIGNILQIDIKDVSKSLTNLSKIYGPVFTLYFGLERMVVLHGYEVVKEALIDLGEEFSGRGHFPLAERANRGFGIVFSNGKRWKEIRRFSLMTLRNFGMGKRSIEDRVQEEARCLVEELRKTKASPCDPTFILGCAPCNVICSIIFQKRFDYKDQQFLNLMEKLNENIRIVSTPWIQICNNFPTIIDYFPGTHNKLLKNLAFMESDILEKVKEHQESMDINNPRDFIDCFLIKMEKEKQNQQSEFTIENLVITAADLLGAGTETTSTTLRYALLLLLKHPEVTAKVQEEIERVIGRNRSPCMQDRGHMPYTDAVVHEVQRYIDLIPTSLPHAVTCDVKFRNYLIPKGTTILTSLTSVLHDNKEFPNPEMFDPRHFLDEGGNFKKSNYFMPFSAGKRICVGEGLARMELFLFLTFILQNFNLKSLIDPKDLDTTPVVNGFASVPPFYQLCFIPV

COc1ccccc1CNc1ncncc1-c1ccoc1
inactive: Potency [1] > 11.4 µM | activity change, negative = inhibition [2] -6.36% | activity change, negative = inhibition [4] -22.1% | activity, negative = inhibition [5] -4.03% | Potency [6] > 46 µM | Potency [7] > 46 µM | outcome [8] | Potency [9] | outcome [10] | outcome [11] | activity change, negative = inhibition [12] 9.08% | Potency [13]
active: Potency [3] 1.26 µM
5.8%: max response [12, 17]
-3.49%: max response [12, 16]

COc1cccc(-c2ccc3ncnc(NC4CCNCC4)c3c2)c1
2.37%: max response [12, 17]
-3.29%: max response [12, 16]
inactive: Potency [1] > 11.4 µM | activity change, negative = inhibition [2] 2.29% | activity change, negative = inhibition [4] 13.6% | activity, negative = inhibition [5] -1.25% | Potency [6] > 46 µM | Potency [7] > 46 µM | outcome [8] | Potency [14] | Potency [9] | outcome [10] | outcome [11] | activity change, negative = inhibition [12] 7.49% | Potency [13]
active: Potency [3] 20 µM | Potency [15] 6.31 µM

CS(=O)(=O)N1CCC[C@@]2(CCN(C(=O)Nc3ccccc3)C2)C1
16.4%: max response [12, 16]
inactive: Potency [1] > 11.4 µM | activity change, negative = inhibition [2] -1.88% | Potency [3] | activity change, negative = inhibition [4] 17.3% | activity, negative = inhibition [5] -10.3% | Potency [7] > 46 µM | outcome [8] | Potency [14] | activity change, negative = inhibition [12] 0.904% | Potency [13]
17.6%: max response [12, 17]

O=C(Nc1cccc(F)c1)N1CCC2(CC1)CCN(C(=O)c1cnccn1)CC2
15.9%: max response [12, 17]
11.7%: max response [12, 16]
inactive: Potency [1] > 11.4 µM | activity change, negative = inhibition [2] -10.4% | Potency [3] | activity change, negative = inhibition [4] 20.5% | activity, negative = inhibition [5] -10.8% | Potency [7] > 46 µM | outcome [8] | Potency [14] | activity change, negative = inhibition [12] 3.08% | Potency [13]
